# Reference: PubChem BioAssay (NCATS)
# Results filed as inconclusive are left out. A number with no mark means an inactive call. Activity calls are given as the source filed them. The call rests on the fitted dose curve; in most records, active means well fitted inhibition curve with a large enough effect; inconclusive means small, poorly fitted or top-dose-only effect; inactive means flat fitted curve, though single readings scatter.
# Key:
# [1] = tested on: CRL-7250; experiment: Cytotoxic Profiling of Annotated Libraries Using Quantitative High-Throughput Screening (AID 1296008); settings: Five cell lines viability, CellTiter-Glo ATP luminescence, 48-72 h; max response: hits give low values; further: nearly all actives have a fitted effect of over 60% in size
# How it was run: (§1)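 Compounds were pin-transferred onto cells and incubated 48 or 72 hr at 37 degree Celsius, 95% humidity. CellTiter-Glo was added, plates sat 10 min at room temperature, then ATP-coupled luminescence was imaged as the viability read-out.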
# [2] = tested on: HEK293; experiment: as above; settings: Five cell lines viability, CellTiter-Glo ATP luminescence, 48-72 h; max response: hits give low values
# How it was run: as §1
# On the % scale 0 is the no-effect control and ±100 the full control effect; potency means the concentration at half of the fitted maximal effect.
smiles,measurement,setting,value
CC[C@]12C=CCN3CC[C@@]4(c5cc([C@@]6(C(=O)OC)C[C@H]7C[C@@H](C(C)(F)F)CN(Cc8c6[nH]c6ccccc86)C7)c(OC)cc5N(C)[C@H]4[C@@](O)(C(=O)OC)[C@@H]1OC(C)=O)[C@@H]32,Potency,[1],485 nM (active)
same,Potency,[2],172 nM (active)
c1cc(OCCCN2CCCCC2)ccc1CN1CCCCC1,max response,[1],-3.26%
same,max response,[2],-18.4%
Cc1cc(Nc2cc(N3CCN(C)CC3)nc(/C=C/c3ccccc3)n2)n[nH]1,Potency,[1],5800 nM (active)
same,Potency,[2],3660 nM (active)
Cc1cc(C)nc(NS(=O)(=O)c2ccc(NC(=S)NC(=O)COc3ccc(Br)cc3Cl)cc2)n1,max response,[1],3.21%
same,max response,[2],2.6%
Nc1nc2c(ncn2[C@@H]2O[C@H](CO)[C@@H](O)[C@H]2O)c(=O)[nH]1,max response,[1],-5%
same,max response,[2],-9.89%
COC(=O)CCC(=O)OC[C@]1(C)CCC[C@@]2(C)C3CC[C@]4(C)C=CC3(CCC12)C4 (stereo partly specified),max response,[1],-4.15%
same,max response,[2],-2.92%
COC(=O)CCSCc1ccc(-c2onc(C)c2NC(=O)OC(C)c2ccccc2Cl)cc1 (stereo unspecified),max response,[1],-4.23%
same,max response,[2],-7.48%
CC1(C)CCC[C@]2(C)[C@H]3CC(=O)O[C@]3(C)CC[C@@H]12,max response,[1],-21.8%
same,max response,[2],-37.4%
CC(=O)OC[C@]12[C@H](OC(C)=O)C(=O)[C@@H]3[C@@H](OC(C)=O)[C@@]14O[C@@]3(C)COC(=O)c1cccnc1[C@@H](C)[C@H](C)C(=O)O[C@@H]([C@H](O)[C@@H]2OC(C)=O)[C@]4(C)O,max response,[1],0.341%
same,max response,[2],-0.596%
CC[C@H](NC(=O)[C@H](CS(=O)(=O)CC1CC1)N[C@@H](c1ccc(F)cc1)C(F)(F)F)C(=O)C(=O)NC1CC1,max response,[1],3.55%
same,max response,[2],-20.2%
C/C=C/C=C/C(O)=C1\C(O)=C(C)C(=O)[C@@]2(C)OC(=O)[C@@](C)(NC(=O)/C=C/C(=O)O)[C@@H]12,max response,[1],-29.7%
same,max response,[2],-6.48%
CC1(C)C[C@H](O)C[C@@]2(C)OC(=O)C=C12,max response,[1],1.12%
same,outcome,[2],inactive
Cn1c(=O)cc(N2CCCC(N)C2)n(Cc2cc(F)ccc2C#N)c1=O (stereo unspecified),max response,[1],3.15%
same,max response,[2],-7.1%
COc1ccc(-c2nc(-c3ccc(-c4cccc(Cl)c4)o3)[nH]c2-c2ccc(OC)cc2)cc1,outcome,[1],inactive
same,Potency,[2],20600 nM (active)
O=C(O)c1ccccc1NC(=O)N1CCC(c2ccccc2C(F)(F)F)CC1,outcome,[1],inactive
same,outcome,[2],inactive
CC(C)(O)CC(CO)NC(=O)CC(O)CC(=O)Cc1ccccc1 (stereo unspecified),max response,[1],2.18%
same,max response,[2],0.672%
Cc1ccccc1NC(=O)Nc1ccc(CC(=O)N(C)[C@@H](CC(C)C)C(=O)NCC[C@H](NC(=O)[C@@H]2CCCN2S(=O)(=O)c2cc(Cl)cc(Cl)c2)C(=O)O)cc1,max response,[1],-22.4%
same,outcome,[2],inactive
C[C@@H]1C[C@@H]([C@@H](O)C(C)(C)O)O[C@H]2C[C@@]3(C)C(=C12)C[C@H](O)[C@H]1[C@@]2(C)CCC(=O)C(C)(C)C2CC[C@@]13C (stereo partly specified),max response,[1],0.566%
same,max response,[2],3.48%
C[C@H]1CC(=O)Nc2cccc(-c3cnn(C(C)(C)C)c3)c2N1,max response,[1],-2.99%
same,max response,[2],2.23%
C=CC(C)(CC/C=C(\C)C(=O)OC)OC1OC(COC(=O)CC(C)(O)CC(=O)O)C(OC2OC(CO)C(O)C(O)C2O)C(O)C1O (stereo unspecified),outcome,[1],inactive
same,max response,[2],-1.61%
CC1CC(O)/C=C/C(O)C(O)CC(=O)Cc2c(Cl)c(O)cc(O)c2C(=O)O1 (stereo unspecified),max response,[1],2.61%
same,max response,[2],0.716%
CC1(C)C2CC=C(COC3OC(COC4OCC(O)(CO)C4O)C(O)C(O)C3O)C1C2 (stereo unspecified),outcome,[1],inactive
same,max response,[2],-3.04%
CO[C@@H](C)Cn1c(=O)n(C)c2cnc3ccc(-c4cncc(C(C)(C)O)c4)cc3c21,Potency,[1],82 nM (active)
same,Potency,[2],231 nM (active)
CC(=O)O[C@@H]1c2c(C)coc2C(=O)[C@@]23O[C@@H]2CC[C@H](C)[C@@]13C,max response,[1],3.98%
same,max response,[2],2.56%
COc1cc(NC(=O)Nc2cccc(CNC(=O)O[C@H]3CCOC3)c2)ccc1-c1cnco1,Potency,[1],8200 nM (active)
same,Potency,[2],2310 nM (active)
NC(=O)c1cccc(-c2cc(OC(=O)NC3CCCCC3)ccc2O)c1,max response,[1],2.23%
same,max response,[2],-86.9%
COc1ccc(C2(O)CCC(N3CC[C@@H](NC(=O)CNC(=O)c4cccc(C(F)(F)F)c4)C3)CC2)cn1 (stereo partly specified),max response,[1],-18%
same,max response,[2],-19.1%
CCOc1cc2ncc(C#N)c(Nc3ccc(F)c(Cl)c3)c2cc1NC(=O)/C=C/CN(C)C,Potency,[1],651 nM (active)
same,Potency,[2],1640 nM (active)
